HCV inh – blocks hepatitis C virus; Huh7.5.1 HCVcc-Cre infection, luciferase reporter, 44 h; Potency, µM (top dose mostly 41.8 µM), for inactives: at the top dose activity change, negative = inhibition, most hits filed as inhibitors; actives 3.4% (n = 340,000); AID 651820; also: potency is read from the fitted curve at half-maximal effect
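Cells (1,000/well) were plated 4 h before compound, then infected with HCVcc-Cre virus (~0.5 moi). After 44 h further culture, infection was read as luciferase luminescence following a 15 min substrate incubation at room temperature.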
HCMV inh – blocks human cytomegalovirus replication. HFF cells, HCMV-luciferase reporter, 72 h; active compounds read low. activity change, negative = inhibition, % at 57.5 µM. actives 4.5% (n = 410,000). AID 1259415; in the data active = activity change below about -60%; inconclusive = no clear call, values can overlap the other calls; inactive = above about -39%
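Cell-based, HFFs, 1000 cells/well, 16 h 37C; cpds in DMSO + HCMV-luc, MOI 1 PFU/cell; 72 h 37C; OneGlo luminescence after 5 min RT; norm. to buffer vs Salinomycin 10uM.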
Pf growth 96h – P. falciparum growth inhibition at 96 hours | AID 504834 | Potency, µM (doses to about 28.7 µM), for the others: top-dose activity change, negative = inhibition, usual class: inhibitors | actives 6.9% (n = 320,000) | P. falciparum luciferase reporter growth, 96 h; also: potency is read from the fitted curve at half-maximal effect
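Cell-based qHTS: luciferase-tagged P. falciparum in erythrocytes (2% hematocrit, 0.05% parasitemia final) incubated with compounds for 96 hours, 37 C, 5% CO2; luciferase detection reagent then added and luminescence measured.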
Pf growth 48h – inhibits P. falciparum growth in the first generation, 48 h; P. falciparum luciferase growth in erythrocytes, 48 h; Potency, µM (top dose mostly 28.7 µM), inactives show at the highest dose activity change, negative = inhibition, hits mostly inhibitors; actives 5.9% (n = 310,000); also: potency is read from the fitted curve at half-maximal effect
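Parasite viability was followed by luminescence of a genomically integrated firefly luciferase. Cultures held 0.1% parasitemia at 2% hematocrit (final), incubated under 5% CO2 at 37 C.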
Starred values were filed as active, the others as inactive; u = inconclusive; x = no result given; ! = a repeat was not active; [ ] = dose if it differs, or a comment. Rows were chosen to be rich in hits. Some 13% of all compounds tested hit in one or more screens of this group. Unless noted, calls follow the shape of the dose curve; as a rule, active = well fitted inhibition curve with a large enough effect; inconclusive = small, poorly fitted or top-dose-only effect, or another doubt; inactive = no such curve, though single readings can be large or run the other way. % is scaled to controls: 0 for no effect and ±100 for the full control effect.

SMILES	HCV inh	HCMV inh	Pf growth 96h	Pf growth 48h
COCCC(=O)N1CCC(Oc2ccc(C(=O)NC3CCCCC3)cc2)CC1	14.4%	-1.7	u	-11.0%
Cn1c(COc2ccccc2)nnc1SCCSc1nnc(COc2ccccc2)n1C	u	-64.5*	0.8%	-5.6%
O=C(Nc1ccccn1)c1ccc2c(=O)n3c(nc2c1)CCCCC3	-15.4%	148.1	187.7%	79.3%
Cc1ccc(CN2C3=NCCCN3c3ccccc32)cc1	u	-2.1	u	11.7µM*
CCSc1nc(-c2ccc(OC)cc2)ccc1C#N	10µM*	26.0	25.5%	u
Cc1cc(C)c(-c2c(O)c3c(n(C)c2=O)CC(C)(C)CC3=O)c(C)c1	2.1%	22.4	5.86µM*	u
Cc1cc(C)c(NC(=O)Cn2c(=O)n(CCC(=O)NCc3ccccc3Cl)c(=O)c3sccc32)c(C)c1	x	-7.6	x	x
COc1cc(NC(=O)C/C(C)=N/NC(=O)C2CCCCC2)c(OC)cc1Cl	1.0%	20.0	u	-0.6%
O=C(CN1CCCN(Cc2ccc(F)cc2)S1(=O)=O)NCc1ccccc1Cl	x	0.0	x	x
O=S(=O)(c1ccc(Cl)cc1)c1nc(-c2ccccc2Br)oc1NCc1ccccc1	x	-5.0	x	x
COc1c(N2CCN(C(=S)Nc3ccccc3)C(C)C2)c(F)cc2c(=O)c(C(=O)O)cn(C3CC3)c12 (configuration not stated)	x	x	-16.5%	u
Cc1ccc(S(=O)(=O)N(C)C[C@H]2OCCCC[C@@H](C)Oc3ccc(NC(=O)Cc4ccccc4)cc3C(=O)N([C@H](C)CO)C[C@@H]2C)cc1	x	5.4	x	x
Cc1cccc(C(=O)N[C@H](C(=O)Nc2nc3ccccc3[nH]2)C(C)C)c1	-23.6%	-81.4*	u	u
COc1ccc(NC(=O)/C(C#N)=C/c2cc(C)n(-c3ccc(F)cc3)c2C)cc1	x	11.3	x	x
O=C(CCS(=O)(=O)c1ccc(Cl)cc1)Nc1ccccc1Br	3.2%	-97.7*	224.0%	3.3%
Cc1cc(C)c(NC(=O)C(=O)NCC(c2cccnc2)N2CCN(c3ccccc3F)CC2)c(C)c1 (configuration not stated)	x	6.2	x	x
Cc1ccc(C(=O)Nc2ccc3c(c2)CCC3)cc1S(=O)(=O)N1CCOCC1	u	-62.1*	17.7%[5.75 µM]	-16.9%[5.75 µM]
COC(=O)c1cccc(NC(=O)c2ccc(S(=O)(=O)N(C)c3ccccc3OC)cc2)c1	x	28.8	x	x
Cc1ccc(CNC(=O)C(C)n2nc(C)n3c(cc4sccc43)c2=O)cc1 (configuration not stated)	x	7.2	x	x
COc1ccc(Oc2ccc(/C=N/NC(=O)c3cccnc3)cc2[N+](=O)[O-])cc1	u	-80.3*	14.2%	-7.9%
Cc1ccc(NC(=O)CN2C(=O)c3cccnc3Oc3ccc(Cl)cc32)cc1	x	0.0	x	x
Cc1ccc(S(=O)(=O)Nc2cccc(-c3ccc(N4CCCCCC4)nn3)c2)cc1C	u	-8.9	13.1µM*	22.0%
CN(C)c1ccc(Nc2nc3ccccc3n3nnnc23)cc1	x	-61.8*	x	x
COc1cc(N2CCCC2)c(OC)cc1/C=C(/C#N)c1cccc(F)c1	u	x	x	10.4µM*
COc1cc(Cl)c(NC(=O)CN2C(=O)c3cccnc3Sc3ccccc32)c(OC)c1	x	-16.2	x	x
SMILES	HCV inh	HCMV inh	Pf growth 96h	Pf growth 48h
O=C(Nc1ccc(N2CCN(C(=O)c3cccs3)CC2)c(Cl)c1)c1ccco1	u	14.9	u	x
O=C(COC(=O)c1cccc(S(=O)(=O)N2CCc3ccccc32)c1)NCc1ccco1	15.1%	-96.0*	13.9%	2.6%
C=CCS(=O)(=O)N1CCCC(N(C)CCc2ccc(OC)c(OC)c2)C1 (configuration not stated)	4.9%	-6.9	5.22µM*	u
CN(C)CCCN1C(=O)c2cccc3cccc(c23)C1=O	u	-63.9*	0.0%	u
COc1ccc(S(=O)(=O)NCc2ccncc2)cc1NC(=O)c1ccccc1	-2.6%	-79.4*	u	-7.5%
CC1=C(C(=O)Nc2cccc(C(F)(F)F)c2)C(c2ccccc2)n2ncnc2N1 (configuration not stated)	x	1.2	x	x
COc1cc(/C=C2/CCCC(C(=O)C(F)(F)F)=C2O)ccc1O	5.8%	-14.3	32.0%	11.6%
N=c1nc2n(cc1F)C1OC(CO)C(O)C1O2 (configuration not stated)	u	-98.6*	x	x
CCOC(=O)N1CCN(CC(=O)Nc2sc(CC)cc2C(=O)c2ccc(OC)cc2)CC1	u	7.9	10.4µM*	u
COc1ccccc1NS(=O)(=O)c1cc(N)ccc1N1CCCCC1	-7.8%	u	-12.4%	14.7µM*
CCN1CCN(c2cc(C)c3cc(NC(=S)NCCN(C)C)ccc3n2)CC1	u	31.6	70.0%	u
CCS(=O)(=O)N1CCc2cc(C(=O)Nc3cc([N+](=O)[O-])ccc3C)ccc21	x	-9.1	x	x
Cn1c(C(=O)N2CCC(C(=O)N3CCOCC3)CC2)cc2sccc21	3.5%	-4.3	11.7µM*	24.3%
CCCCCC1CCC(c2n[nH]c(=S)n2C)CC1 (configuration not stated)	-2.6%	-82.3*	5.86µM*	u
CS(=O)(=O)c1ccc(Cl)c(C(=O)O)c1	14.0%	23.8	3.7µM*	35.4%
COc1cccc(/C=C/c2ccc3cccc(O)c3n2)c1OC	10µM*	2.3	u	x
CCOc1ccc(-c2cc(C(=O)N3CCN(c4ccccn4)CC3)c3ccccc3n2)cc1	7.08µM*!	37.5	x	-43.8%
O=C(N1CCCCC1)C1(c2ccccc2)CCOCC1	-4.1%	-8.0	11.7µM*	-5.2%
CCCCn1c(NC(=O)c2ccc(Br)o2)c(S(=O)(=O)c2ccccc2)c2nc3ccccc3nc21	-4.6%	x	x	u
Cc1ccc(NC(=O)C(=O)NN=C2CCCC2)cc1C	12.9%	-104.0*	33.5%	53.9%
O=C(O)c1cc(Cl)ccc1-c1ccc(/C=C/c2cc(C(F)(F)F)[nH]c(=O)n2)o1	20.2%	0.0	9.28µM*	9.1%
CC1CC(=O)N(CC(=O)Nc2ccc(Br)cc2)c2ccccc2S1(=O)=O (configuration not stated)	-3.6%	-64.3*	5.8%	-28.4%
CC1=C(C)/C(=N\OS(=O)(=O)c2ccccc2)C=CC1=O	12.6µM*	x	13.1µM*	x
CCOc1ccc(CCNC(=O)c2cnc3sc(N4CCCCC4)nn3c2=O)cc1	x	25.5	x	x
COc1cc(OC)c(Nc2nc3ccc(C)cc3n3nnnc23)cc1Cl	x	17.8	x	x
SMILES	HCV inh	HCMV inh	Pf growth 96h	Pf growth 48h
CCOC(=O)C1(C)CCCN(C(=O)c2cccc(OC(F)(F)F)c2)C1 (configuration not stated)	x	9.4	x	x
Cc1ccc(CNC(=O)C2CCCN(S(=O)(=O)c3ccc4c(ccn4C)c3)C2)cc1 (configuration not stated)	x	-22.2	x	x
O=C(CSc1nc2ccccc2s1)N1N=C(c2cccs2)CC1c1ccc(F)cc1 (configuration not stated)	5.0%	11.2	u	-20.2%
Cc1ccc(C)c(C(=O)N(Cc2nc(-c3ccc(Cl)cc3)no2)C(C)C)c1	10µM*	-17.2	-5.4%	x
O=C(CSc1nc2ccccc2nc1Cc1ccc(Cl)cc1)N1CCCc2ccccc21	x	26.3	x	x
CC(C)N(Cc1nc2ccccc2c(=O)[nH]1)C(=O)c1ccc(NC(=O)CSc2nnnn2C)cc1	13.8%	3.7	13.1µM*	u
CCN1CCCc2cc(CN(CCN3CCOCC3)C(=S)Nc3ccc(OC)cc3)ccc21	2.8%	-36.3	5.86µM*	-11.4%

Screens deposited in PubChem by National Center for Advancing Translational Sciences (NCATS).
